In PubChem BioAssay (NCI) one finds growth inhibition data, which are given here for ten molecules.

Test [1] in a line: NCI Yeast Anticancer Drug Screen. Data for the rad50 strain (AID 155).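 Also: 0% = growth of vehicle-only cultures of the same strain.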 Particulars: S. cerevisiae rad50 strain growth inhibition, hits give high values. The procedure, abridged:
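Vehicle-treated cultures provide the reference for the growth inhibition reported for compound-exposed, repair-deficient yeast.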

A short description of test [2]: NCI Yeast Anticancer Drug Screen. Data for the mec2-1 strain (AID 157). As to conditions: S. cerevisiae mec2-1 strain, hits give high values. In short, it runs like this: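 Each compound was tested on mec2-1 yeast, a strain altered in DNA damage repair or cell cycle control. Growth inhibition is reported relative to vehicle.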
Test [3] can be described thus: NCI Yeast Anticancer Drug Screen. Data for the sgs1 mgt1 strain (AID 161).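 Also: 0% = growth of cultures given vehicle only.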 Particulars: S. cerevisiae sgs1 mgt1 strain, hits give high values. In short, it runs like this: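 Inhibition of yeast growth, normalised to vehicle-treated controls, is reported for a strain bearing genetic alterations in DNA damage repair.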
A short description of test [4]: NCI Yeast Anticancer Drug Screen. Data for the cln2 rad14 strain (AID 165).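 Also: 0% = growth equal to vehicle treated cultures.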 Particulars: S. cerevisiae cln2 rad14 strain, hits give high values. In short, it runs like this: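 Test compounds were added to cln2 rad14 yeast cultures; inhibition of growth was then determined by comparison with vehicle treatment.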
The nature of test [5]: NCI Yeast Anticancer Drug Screen. Data for the bub3 strain (AID 167). Particulars: S. cerevisiae bub3 mutant strain, hits give high values. The procedure, abridged:
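Mutant yeast screening strain plus compound; vehicle-treated cultures serve as the 0% inhibition reference.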

A short description of test [6]: NCI Yeast Anticancer Drug Screen. Data for the mlh1 rad18 strain (AID 175). Particulars: S. cerevisiae mlh1 rad18 strain growth inhibition, hits give high values. In short, it runs like this: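 Inhibition values reflect reduced growth of mutant yeast versus vehicle-treated controls following compound exposure; the mutations affect DNA damage repair.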
The mark [7] stands for this setting: at 5.0 µM (retest, dose inferred, filed as 0.5).
Where [8] appears, read: at 50.0 µM (retest, dose inferred, filed as 5.0).

Compounds without any hit were thinned out: in the full panel of roughly 79,000, 15% have a hit. Unmarked numbers belong to inactive results. Calls of active or inactive are those of the source. Rule as the data show it: active = growth inhibition above about 70%; inactive = the rest.

Turning to `C/C(=N\NC(=S)N1CCN(c2ccccn2)CC1)c1ncccn1`, the growth inhibition is 2% in test [1] (setting [7]); -6% in test [1] (setting [8]); 32.5% in test [1] (at 50.0 µM); -20% in test [2] (setting [7]); -10% in test [2] (setting [8]); 49.9% in test [2] (at 50.0 µM). Also, the growth inhibition in test [3] (setting [7]) is -7%; in test [3] (setting [8]), -13%; in test [3] (at 50.0 µM), 45.9%; in test [4] (setting [7]), -2%; in test [4] (setting [8]) it was 7%; in test [4] (at 50.0 µM), 83.2% (active). Also, the growth inhibition in test [5] (setting [7]) was -10%; in test [5] (setting [8]), -9%; in test [5] (at 50.0 µM) it was 93.6% (active); in test [6] (setting [7]), -3%; in test [6] (setting [8]), 10%; in test [6] (at 50.0 µM), 86% (active).
In the case of `CCOC(=O)C[n+]1c(C)cc(-c2ccccc2)cc1C`, the growth inhibition in test [1] (setting [7]) is -2%; in test [1] (setting [8]), 1%; in test [1] (at 50.0 µM), 13.6%; in test [2] (setting [7]) it was 7%; in test [2] (setting [8]), -15%; in test [2] (at 50.0 µM), 6.3%. Also, the growth inhibition is -1% in test [3] (setting [7]); -3% in test [3] (setting [8]); 12.2% in test [3] (at 50.0 µM); -1% in test [4] (setting [7]); 2% in test [4] (setting [8]); 28.1% in test [4] (at 50.0 µM). Moreover, the growth inhibition in test [5] (setting [7]) is 24%; in test [5] (setting [8]), -4%; in test [5] (at 50.0 µM), 14.2%; in test [6] (setting [7]), 9%; in test [6] (setting [8]), 21%; in test [6] (at 50.0 µM), 7.55%.
For the molecule `S=C1Nc2cnc3ccccc3c2SC1c1ccccc1` (stereo not given), the growth inhibition in test [1] (setting [7]) is -5%; in test [1] (setting [8]), 98% (active); in test [1] (at 50.0 µM), 87% (active); in test [2] (setting [7]) it was 7%; in test [2] (setting [8]) it was 98% (active); in test [2] (at 50.0 µM), 92% (active). The growth inhibition is -15% in test [3] (setting [7]); 98% (active) in test [3] (setting [8]); 87.8% (active) in test [3] (at 50.0 µM); -9% in test [4] (setting [7]); 98% (active) in test [4] (setting [8]); 90.3% (active) in test [4] (at 50.0 µM). Further, the growth inhibition in test [5] (setting [7]) was -8%; in test [5] (setting [8]) it was 98% (active); in test [5] (at 50.0 µM) it was 90.8% (active); in test [6] (setting [7]), 4%; in test [6] (setting [8]), 98% (active); in test [6] (at 50.0 µM), 85.3% (active).
On to `CCOC(=O)C(NC(=O)C(CO)n1c(-c2ccccc2)c(-c2ccccc2)oc1=O)C(=O)OCC` (stereo not given), for which the growth inhibition in test [1] (setting [7]) is 7%; in test [1] (setting [8]) it was 42%; in test [1] (at 50.0 µM), 43.6%; in test [2] (setting [7]) it was 2%; in test [2] (setting [8]) it was 19%; in test [2] (at 50.0 µM), 26.4%. In addition, the growth inhibition in test [3] (setting [7]) was -2%; in test [3] (setting [8]) it was 35%; in test [3] (at 50.0 µM), 41.5%; in test [4] (setting [7]), -1%; in test [4] (setting [8]), 51%; in test [4] (at 50.0 µM), -1.9%. Also, the growth inhibition was 1% in test [5] (setting [7]); 51% in test [5] (setting [8]); 22.2% in test [5] (at 50.0 µM); 1% in test [6] (setting [7]); 20% in test [6] (setting [8]); 53.1% in test [6] (at 50.0 µM).
For `O=[N+]([O-])c1cccc2nc3ccccc3c(NCCO)c12`, the growth inhibition in test [1] (setting [7]) was 78% (active); in test [1] (setting [8]), 94% (active); in test [1] (at 50.0 µM), 86.8% (active); in test [2] (setting [7]) it was 84% (active); in test [2] (setting [8]) it was 98% (active); in test [2] (at 50.0 µM), 92% (active). The growth inhibition is 82% (active) in test [3] (setting [7]); 95% (active) in test [3] (setting [8]); 91.5% (active) in test [3] (at 50.0 µM); 89% (active) in test [4] (setting [7]); 96% (active) in test [4] (setting [8]); 92% (active) in test [4] (at 50.0 µM). Moreover, the growth inhibition in test [5] (setting [7]) was 28%; in test [5] (setting [8]), 94% (active); in test [5] (at 50.0 µM) it was 87.2% (active); in test [6] (setting [7]), 89% (active); in test [6] (setting [8]) it was 96% (active); in test [6] (at 50.0 µM) it was 86.6% (active).
For `CCCCCCCCCCCCCCNCc1ccccc1`, the growth inhibition in test [1] (setting [7]) was 99% (active); in test [1] (setting [8]) it was 97% (active); in test [1] (at 50.0 µM) it was 98.8% (active); in test [2] (setting [7]), 99% (active); in test [2] (setting [8]), 98% (active); in test [2] (at 50.0 µM), 98.5% (active). For the same molecule, the growth inhibition in test [3] (setting [7]) was 99% (active); in test [3] (setting [8]), 97% (active); in test [3] (at 50.0 µM), 98.2% (active); in test [4] (setting [7]), 99% (active); in test [4] (setting [8]), 97% (active); in test [4] (at 50.0 µM) it was 97.5% (active). For the same molecule, the growth inhibition is 99% (active) in test [5] (setting [7]); 97% (active) in test [5] (setting [8]); 98.6% (active) in test [5] (at 50.0 µM); 99% (active) in test [6] (setting [7]); 97% (active) in test [6] (setting [8]); 97.5% (active) in test [6] (at 50.0 µM).
For the molecule `COc1cnn(-c2ccccc2)c(=O)c1SCc1ccc(Cl)c(Cl)c1`, the growth inhibition is -3% in test [1] (setting [7]); 7% in test [1] (setting [8]); 42.5% in test [1] (at 50.0 µM); -3% in test [2] (setting [7]); 33% in test [2] (setting [8]); 7.95% in test [2] (at 50.0 µM). The growth inhibition in test [3] (setting [7]) was 1%; in test [3] (setting [8]), 62%; in test [3] (at 50.0 µM) it was 71.2% (active); in test [4] (setting [7]) it was -6%; in test [4] (setting [8]), 23%; in test [4] (at 50.0 µM), 49.9%. Besides, the growth inhibition is 2% in test [5] (setting [7]); 51% in test [5] (setting [8]); 53% in test [5] (at 50.0 µM); -4% in test [6] (setting [7]); 25% in test [6] (setting [8]); 37.4% in test [6] (at 50.0 µM).
Take `N#C/C(=C\c1c(Cl)cccc1Cl)c1ccccc1`: the growth inhibition in test [1] (setting [7]) was 11%; in test [1] (setting [8]), 37%; in test [1] (at 50.0 µM), 64.3%; in test [2] (setting [7]), -9%; in test [2] (setting [8]) it was 13%; in test [2] (at 50.0 µM) it was 29.3%. Moreover, the growth inhibition in test [3] (setting [7]) is 12%; in test [3] (setting [8]), 33%; in test [3] (at 50.0 µM) it was 42.5%; in test [4] (setting [7]) it was 8%; in test [4] (setting [8]), 35%; in test [4] (at 50.0 µM) it was 23%. The growth inhibition is 21% in test [5] (setting [7]); 62% in test [5] (setting [8]); 45.8% in test [5] (at 50.0 µM); -18% in test [6] (setting [7]); 55% in test [6] (setting [8]); 70.7% (active) in test [6] (at 50.0 µM).
For the molecule `CCCCCCCCCCCCCCCCCC(=O)OCC(COC(=O)CCCN)OC(=O)CCCN` (stereo not given), the growth inhibition in test [1] (setting [7]) is 18%; in test [1] (setting [8]), 99% (active); in test [1] (at 50.0 µM) it was 98.7% (active); in test [2] (setting [7]), 9%; in test [2] (setting [8]), 99% (active); in test [2] (at 50.0 µM), 97.5% (active). The growth inhibition in test [3] (setting [7]) is 3%; in test [3] (setting [8]), 99% (active); in test [3] (at 50.0 µM) it was 98% (active); in test [4] (setting [7]), 5%; in test [4] (setting [8]) it was 96% (active); in test [4] (at 50.0 µM) it was 69%. For the same molecule, the growth inhibition in test [5] (setting [7]) was 5%; in test [5] (setting [8]), 99% (active); in test [5] (at 50.0 µM), 98.6% (active); in test [6] (setting [7]), 32%; in test [6] (setting [8]), 99% (active); in test [6] (at 50.0 µM), 97.5% (active).
With `C=CCOc1ccc(N=NC(C#N)C#N)cc1`, the growth inhibition in test [1] (setting [7]) is 8%; in test [1] (setting [8]), 88% (active); in test [1] (at 50.0 µM) it was 98.6% (active); in test [2] (setting [7]) it was 5%; in test [2] (setting [8]), 87% (active); in test [2] (at 50.0 µM) it was 98.3% (active). The growth inhibition in test [3] (setting [7]) is 3%; in test [3] (setting [8]) it was 88% (active); in test [3] (at 50.0 µM), 52.7%; in test [4] (setting [7]), 0%; in test [4] (setting [8]) it was 90% (active); in test [4] (at 50.0 µM), 58%. Further, the growth inhibition in test [5] (setting [7]) was -2%; in test [5] (setting [8]), 91% (active); in test [5] (at 50.0 µM) it was 97.8% (active); in test [6] (setting [7]) it was 4%; in test [6] (setting [8]) it was 93% (active); in test [6] (at 50.0 µM) it was 54%.
